A short description of assay [1]: NCI Yeast Anticancer Drug Screen. Data for the rad50 strain (AID 155).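 Further: 0% = growth of vehicle-only cultures of the same strain.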 As to conditions: S. cerevisiae rad50 strain growth inhibition, active compounds read high. The method, boiled down: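 DNA repair mutant yeast, compound exposure, growth read-out; inhibition is taken relative to vehicle.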
The nature of assay [2]: NCI Yeast Anticancer Drug Screen. Data for the mec2-1 strain (AID 157). The following applies: S. cerevisiae mec2-1 strain, active compounds read high. The method, boiled down:
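Cells of the genetically defined mec2-1 yeast strain are incubated with test compound. Inhibition of growth is calculated against vehicle-treated controls.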

Assay [3] is described as follows: NCI Yeast Anticancer Drug Screen. Data for the sgs1 mgt1 strain (AID 161).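 Further: 0% = growth of cultures given vehicle only.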 The following applies: S. cerevisiae sgs1 mgt1 strain, active compounds read high. The method, boiled down: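 Test agents were incubated with a DNA-repair-mutant yeast strain. Growth was then read and compared against vehicle-treated controls.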
Assay [4] can be described thus: NCI Yeast Anticancer Drug Screen. Data for the cln2 rad14 strain (AID 165).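 Further: 0% = growth equal to vehicle treated cultures.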 The following applies: S. cerevisiae cln2 rad14 strain, active compounds read high. The method in brief: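 The screen exposed genetically defined yeast (cln2 rad14) to test compounds and scored growth inhibition relative to vehicle-treated controls.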
Assay [5] is described as follows: NCI Yeast Anticancer Drug Screen. Data for the bub3 strain (AID 167). As to conditions: S. cerevisiae bub3 mutant strain, active compounds read high. The method, boiled down:
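In this screen, a yeast mutant lacking normal mitotic checkpoint function is challenged with compound. Relative growth versus vehicle gives the inhibition value.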

A short description of assay [6]: NCI Yeast Anticancer Drug Screen. Data for the mlh1 rad18 strain (AID 175). As to conditions: S. cerevisiae mlh1 rad18 strain growth inhibition, active compounds read high. The method, boiled down: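 Compound-treated yeast growth, normalised to vehicle controls. Strain bears defined DNA repair mutations.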
The mark [7] stands for this setting: at 5.0 µM (retest, dose inferred, filed as 0.5).
[8] abbreviates: at 50.0 µM (retest, dose inferred, filed as 5.0).

In PubChem BioAssay (NCI) one finds growth inhibition data, which are given here for nine compounds.

Molecules are shown by their SMILES. The panel holds about 79,000 compounds, 15% with a hit somewhere; the sample as a whole holds those more often. A number with no mark means an inactive call. Calls of active or inactive are those of the source. No stated cut-off is given here; in the data, active means growth inhibition above about 70%; inactive means the rest.

Take `CCCn1c(=O)c2ccccc2[n+]2c(-c3ccc([N+](=O)[O-])cc3)csc12`: the growth inhibition in assay [1] (setting [7]) was 5%; in assay [1] (setting [8]), 91% (active); in assay [1] (at 50.0 µM), 93% (active); in assay [2] (setting [7]), 1%; in assay [2] (setting [8]), 92% (active); in assay [2] (at 50.0 µM), 91.8% (active). Further, the growth inhibition in assay [3] (setting [7]) was 1%; in assay [3] (setting [8]), 67%; in assay [3] (at 50.0 µM), 92.1% (active); in assay [4] (setting [7]), -7%; in assay [4] (setting [8]), 77% (active); in assay [4] (at 50.0 µM) it was 67.1%. Further, the growth inhibition in assay [5] (setting [7]) is -17%; in assay [5] (setting [8]), 97% (active); in assay [5] (at 50.0 µM) it was 93.5% (active); in assay [6] (setting [7]), 11%; in assay [6] (setting [8]) it was 85% (active); in assay [6] (at 50.0 µM) it was 92.2% (active).
Turning to `CC(C)=CC(=O)OC(CCCc1ccccc1)c1ccc2c(c1)OCO2` (configuration not stated), the growth inhibition in assay [1] (setting [7]) is 5%; in assay [1] (setting [8]), -5%; in assay [1] (at 50.0 µM) it was -4.6%; in assay [2] (setting [7]), 7%; in assay [2] (setting [8]) it was -16%; in assay [2] (at 50.0 µM), -13.2%. For the same compound, the growth inhibition is -6% in assay [3] (setting [7]); 9% in assay [3] (setting [8]); -4.75% in assay [3] (at 50.0 µM); 0% in assay [4] (setting [7]); 3% in assay [4] (setting [8]); 0.35% in assay [4] (at 50.0 µM). Besides, the growth inhibition was 35% in assay [5] (setting [7]); 33% in assay [5] (setting [8]); 50% in assay [5] (at 50.0 µM); 2% in assay [6] (setting [7]); 14% in assay [6] (setting [8]); -8.25% in assay [6] (at 50.0 µM).
Consider `OC(CCl)c1ccc2ccc3c(c2c1)Nc1ccccc1S3` (configuration not stated), for which the growth inhibition in assay [1] (setting [7]) was 0%; in assay [1] (setting [8]), 80% (active); in assay [1] (at 50.0 µM), 80.4% (active); in assay [2] (setting [7]), -1%; in assay [2] (setting [8]), 88% (active); in assay [2] (at 50.0 µM) it was 97.2% (active). Further, the growth inhibition in assay [3] (setting [7]) is 2%; in assay [3] (setting [8]), 83% (active); in assay [3] (at 50.0 µM), 97.2% (active); in assay [4] (setting [7]) it was -1%; in assay [4] (setting [8]), 75% (active); in assay [4] (at 50.0 µM) it was 78.8% (active). Also, the growth inhibition in assay [5] (setting [7]) is 4%; in assay [5] (setting [8]) it was 87% (active); in assay [5] (at 50.0 µM) it was 87.9% (active); in assay [6] (setting [7]), -1%; in assay [6] (setting [8]), 86% (active); in assay [6] (at 50.0 µM), 96.5% (active).
As for `O=C1c2c(F)c(F)c(F)c(F)c2SC2=NCCN12`, the growth inhibition is 2% in assay [1] (setting [7]); 99% (active) in assay [1] (setting [8]); 78.4% (active) in assay [1] (at 50.0 µM); -4% in assay [2] (setting [7]); 98% (active) in assay [2] (setting [8]); 80.4% (active) in assay [2] (at 50.0 µM). In addition, the growth inhibition in assay [3] (setting [7]) was -10%; in assay [3] (setting [8]), 97% (active); in assay [3] (at 50.0 µM), 76.5% (active); in assay [4] (setting [7]), -23%; in assay [4] (setting [8]), 98% (active); in assay [4] (at 50.0 µM), 76.8% (active). Also, the growth inhibition in assay [5] (setting [7]) was -31%; in assay [5] (setting [8]), 99% (active); in assay [5] (at 50.0 µM), 83.2% (active); in assay [6] (setting [7]) it was 11%; in assay [6] (setting [8]) it was 98% (active); in assay [6] (at 50.0 µM) it was 78.7% (active).
Regarding `CC(=O)OCC1OC(OC2CCCc3c(O)c4c(c(O)c32)C(=O)c2ccccc2C4=O)C(OC(C)=O)C(OC(C)=O)C1OC(C)=O` (configuration not stated), the growth inhibition in assay [1] (setting [7]) was 32%; in assay [1] (setting [8]) it was 96% (active); in assay [1] (at 50.0 µM), 97.6% (active); in assay [2] (setting [7]) it was -8%; in assay [2] (setting [8]), 98% (active); in assay [2] (at 50.0 µM) it was 99.5% (active). Moreover, the growth inhibition in assay [3] (setting [7]) is 16%; in assay [3] (setting [8]), 98% (active); in assay [3] (at 50.0 µM), 98.8% (active); in assay [4] (setting [7]), 2%; in assay [4] (setting [8]), 96% (active); in assay [4] (at 50.0 µM) it was 28.9%. Besides, the growth inhibition in assay [5] (setting [7]) was 16%; in assay [5] (setting [8]) it was 98% (active); in assay [5] (at 50.0 µM), 99.2% (active); in assay [6] (setting [7]), 19%; in assay [6] (setting [8]), 97% (active); in assay [6] (at 50.0 µM), 82.1% (active).
As for `Cc1ncc(CO)c(C=NCCCCCCN=Cc2c(CO)cnc(C)c2[O-])c1[O-].[Cu+2]`, the growth inhibition was -2% in assay [1] (setting [7]); -1% in assay [1] (setting [8]); 3.9% in assay [1] (at 50.0 µM); -3% in assay [2] (setting [7]); 1% in assay [2] (setting [8]); -20.4% in assay [2] (at 50.0 µM). The growth inhibition is -4% in assay [3] (setting [7]); -5% in assay [3] (setting [8]); -5.85% in assay [3] (at 50.0 µM); -5% in assay [4] (setting [7]); -1% in assay [4] (setting [8]); 81.2% (active) in assay [4] (at 50.0 µM). The growth inhibition in assay [5] (setting [7]) was -3%; in assay [5] (setting [8]), -1%; in assay [5] (at 50.0 µM), 25.9%; in assay [6] (setting [7]) it was -2%; in assay [6] (setting [8]) it was 0%; in assay [6] (at 50.0 µM) it was 25.4%.
In the case of `S=C1NC2=C(CSC/C2=C\c2ccccc2)C(c2ccccc2)N1` (configuration not stated), the growth inhibition in assay [1] (setting [7]) was 10%; in assay [1] (setting [8]), 96% (active); in assay [1] (at 50.0 µM), 60.2%; in assay [2] (setting [7]), -8%; in assay [2] (setting [8]) it was 97% (active); in assay [2] (at 50.0 µM), 58.2%. Also, the growth inhibition in assay [3] (setting [7]) is 8%; in assay [3] (setting [8]), 97% (active); in assay [3] (at 50.0 µM) it was 65.2%; in assay [4] (setting [7]), 26%; in assay [4] (setting [8]) it was 96% (active); in assay [4] (at 50.0 µM), 68.8%. Also, the growth inhibition is -45% in assay [5] (setting [7]); 96% (active) in assay [5] (setting [8]); 73.1% (active) in assay [5] (at 50.0 µM); 35% in assay [6] (setting [7]); 97% (active) in assay [6] (setting [8]); 72.3% (active) in assay [6] (at 50.0 µM).
For the compound `CCCCCCCCCCCC(=O)OCCN(CC)CC`, the growth inhibition was 3% in assay [1] (setting [7]); 99% (active) in assay [1] (setting [8]); 95.8% (active) in assay [1] (at 50.0 µM); -1% in assay [2] (setting [7]); 99% (active) in assay [2] (setting [8]); 98.6% (active) in assay [2] (at 50.0 µM). In addition, the growth inhibition was 4% in assay [3] (setting [7]); 99% (active) in assay [3] (setting [8]); 65.5% in assay [3] (at 50.0 µM); 0% in assay [4] (setting [7]); 99% (active) in assay [4] (setting [8]); 97.9% (active) in assay [4] (at 50.0 µM). The growth inhibition in assay [5] (setting [7]) is -3%; in assay [5] (setting [8]), 98% (active); in assay [5] (at 50.0 µM), 93.2% (active); in assay [6] (setting [7]) it was -2%; in assay [6] (setting [8]), 99% (active); in assay [6] (at 50.0 µM), 98% (active).
`COc1cc(Br)c(CC(NC=O)c2ccc3c(c2)OCO3)cc1OC` (configuration not stated): the growth inhibition in assay [1] (setting [7]) was -4%; in assay [1] (setting [8]) it was 81% (active); in assay [1] (at 50.0 µM) it was 62.5%; in assay [2] (setting [7]) it was -3%; in assay [2] (setting [8]), 74% (active); in assay [2] (at 50.0 µM), 66.3%. For the same compound, the growth inhibition in assay [3] (setting [7]) is -5%; in assay [3] (setting [8]), 95% (active); in assay [3] (at 50.0 µM), 36.5%; in assay [4] (setting [7]) it was 4%; in assay [4] (setting [8]) it was 95% (active); in assay [4] (at 50.0 µM) it was 57.4%. Besides, the growth inhibition in assay [5] (setting [7]) was 3%; in assay [5] (setting [8]), 98% (active); in assay [5] (at 50.0 µM) it was 96.3% (active); in assay [6] (setting [7]), -1%; in assay [6] (setting [8]), 81% (active); in assay [6] (at 50.0 µM), 56.5%.
